Here are results for 18 compounds from PubChem BioAssay.

Active and inactive are the calls of the source. The rule behind the calls is not given here.

Sequence of Pantothenate synthetase (Mycobacterium tuberculosis (strain ATCC 25618 / H37Rv)) (P9WIL5 whole entry, looked up): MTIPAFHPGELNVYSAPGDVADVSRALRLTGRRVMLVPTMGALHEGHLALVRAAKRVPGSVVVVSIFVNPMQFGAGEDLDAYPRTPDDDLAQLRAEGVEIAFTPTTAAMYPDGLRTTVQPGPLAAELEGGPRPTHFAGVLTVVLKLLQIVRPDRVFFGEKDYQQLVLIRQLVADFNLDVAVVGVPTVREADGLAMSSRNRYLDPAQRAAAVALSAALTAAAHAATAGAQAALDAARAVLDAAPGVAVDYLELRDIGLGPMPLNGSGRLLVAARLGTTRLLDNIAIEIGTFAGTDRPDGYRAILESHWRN

This test concerns the target Pantothenate synthetase (Mycobacterium tuberculosis (strain ATCC 25618 / H37Rv)) (UniProt P9WIL5). As to the kind of experiment: Recombinant Mtb pantothenate synthetase (PanC) inhibitors, coupled enzyme, confirmatory (AID 375).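 Note: 0% = full reaction with vehicle and 100% = no enzyme background.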 Conditions: coupled enzyme assay; at 10 µM, stronger effect = higher value.
One may read the inhibition as the percentage by which the read-out fell short of the control. On to `Cc1ccc(C(=O)CCC2CCCC2=O)cc1` (stereo not drawn), for which the inhibition was 0% (inactive).

As to `Cc1cc(C(=O)N2CCN(C(c3ccccc3)c3ccccc3)CC2)no1`, the inhibition was 3% (inactive).

In the case of `O=C1NC(=O)C(c2ccccc2)(c2ccccc2)N1`, the inhibition was 0% (inactive).

For the compound `CC(=O)OCC(=O)[C@@]1(O)CC[C@H]2[C@@H]3CCC4=CC(=O)CC[C@]4(C)[C@H]3C(=O)C[C@@]21C`, the inhibition was 0% (inactive).

Regarding `Cn1c(CN2CCOCC2)nnc1SCC(=O)NCCc1ccccc1`, the inhibition is 0% (inactive).

Take `CCOCCCNc1ncnc2c1[nH]c1ccccc12`: the inhibition is 0% (inactive).

For the compound `CCN(CC)c1ccc2c(c1)CCCN2`, the inhibition was 3% (inactive).

Regarding `CCCn1c(=NC(C)=O)c(C#N)cc2c(=O)n3cccc(C)c3nc21`, the inhibition is 0% (inactive).

Turning to `CCOCCCNC(=O)c1cc2sc(Cl)cc2n1CC`, the inhibition is 0% (inactive).

Consider `Cc1ccc(OCC(O)Cn2c(=N)n(CCN3CCCCC3)c3ccccc32)cc1` (stereo not drawn), for which the inhibition is 0% (inactive).

On to `COc1ccc2c(c1)Sc1ccccc1N2CCN(C)C`, for which the inhibition is 3% (inactive).

For `COc1ccc(-c2nc3c(n2O)CCC/C3=N\O)cc1`, the inhibition is 0% (inactive).

For the compound `CCOC(=O)c1ccc(NC(=O)CCNc2c(N3CCCC3)c(=O)c2=O)cc1`, the inhibition was 0% (inactive).

On to `O=C(CSc1nnc(-c2cccnc2)o1)Nc1ccccn1`, for which the inhibition is 0% (inactive).

On to `O=C(COc1ccccc1Cl)NCCCN1CCOCC1`, for which the inhibition is 0% (inactive).

Regarding `CCc1nc(N)c(C#N)c(-c2ccc(OC)c(OC)c2)c1C`, the inhibition is 2% (inactive).

As for `COP(C)(=O)c1c(C)nn(-c2ccccc2)c1C` (stereo not drawn), the inhibition was 0% (inactive).

`CC1=C(c2ccc(Cl)cc2)[N+](=O)C(C)(C)N1[O-]`: the inhibition is 0% (inactive).
